High-throughput results: PubChem, National Center for Advancing Translational Sciences (NCATS)
D1 antag = antagonists of human D1 dopamine receptor. 360,000 tested, 3.2% active. P21728. HEK293 TREx D1 cells, calcium flux, dopamine EC80; stronger effect = lower value. activity change, negative = inhibition, % at 10 µM; in the data active = activity change below about -30%; note: % is set by controls: 0 for no effect and ±100 for the full control effect
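Allosteric or orthosteric antagonism assessed as attenuation of the calcium response to EC80 dopamine, added 180 s after compound, in induced HEK293 Trex D1 cells loaded with no-wash calcium dye.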
D1 potentiator = potentiators of human D1 dopamine receptor. P21728. HEK293 TREx D1 cells, calcium flux, dopamine EC20 potentiation. potentiation, % at 10 µM. 360,000 tested, 0.036% active; in the data active = potentiation above about 30%; note: 0% is about no effect
D1 agonist = human D1 receptor agonism | P21728 | HEK293 T-REx D1 cells, calcium flux, agonist mode | activation, % at 2 µM | 360,000 tested, 1% active | AID 504660; note: 0% is about no effect
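Agonism was scored from calcium flux recorded over 180 s (1 read/s) after pintool compound addition, following a 10-cycle baseline. Cells were inducible force-coupled HEK293 TREx D1, plated overnight at 30 C and loaded with no-wash calcium dye.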
TRHR ag = activates the human TRH receptor. P34981. 360,000 tested, 0.18% active. TRHR cells, calcium flux fluo-8, FDSS agonist mode. activation, % at 2 µM; note: 0% is about no effect
Target sequence (P34981 whole entry, looked up): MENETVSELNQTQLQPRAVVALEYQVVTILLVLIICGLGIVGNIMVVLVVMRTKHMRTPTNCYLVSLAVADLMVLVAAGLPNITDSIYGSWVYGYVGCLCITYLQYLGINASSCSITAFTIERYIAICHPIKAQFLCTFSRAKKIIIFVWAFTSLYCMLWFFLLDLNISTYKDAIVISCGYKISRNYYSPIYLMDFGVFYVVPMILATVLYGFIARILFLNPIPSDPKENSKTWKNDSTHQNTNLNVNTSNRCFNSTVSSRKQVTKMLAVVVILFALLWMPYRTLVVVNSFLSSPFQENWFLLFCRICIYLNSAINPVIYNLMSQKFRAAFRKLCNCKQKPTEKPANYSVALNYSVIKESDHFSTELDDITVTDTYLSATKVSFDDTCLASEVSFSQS
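In this calcium-flux screen, cells bearing human TRHR are dye-loaded with fluo-8, baselined for 10 cycles, then exposed to library compounds; positive kinetic calcium responses during the agonist phase mark hits, with TRH as control.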
TRHR PAM = allosteric enhancers of human TRH receptor; P34981; TRHR cells, fluo-8 calcium fluorescence, EC20 TRH enhancement; enhancement, % at 2 µM; 360,000 tested, 0.66% active; AID 493056; in the data active = enhancement above about 30%; note: 0% is about no effect
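Enhancer read-out: after compound pinning and an initial kinetic agonist-mode read, an EC20 of TRH (10 nM final) was injected and fluo-8 calcium signal (Ex 480/Em 530) followed at 1 s/cycle for 100 cycles in TRHR-expressing cells.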
An asterisk follows results filed as active; . = no result given; ! = a repeat was not active. Hits are enriched below; roughly 4.7% of the tested compounds scored in any of these assays. Cut-off read from the data, not from the text of the source, unless noted: active = activation above about 30%; inactive = the rest.

SMILES	D1 antag	D1 potentiator	D1 agonist	TRHR ag	TRHR PAM
CCCn1c(N)c(N2CCCCC2)c(=O)n(CC(=O)Nc2ccccc2C)c1=O	8	-2	0	-1	-2
CN(Cc1ccco1)c1ncnc2ccc(-c3ccccc3Cl)cc12	-40*!	-10	18	0	9
CCOC(=O)CN1C(=O)C(Sc2n[nH]c(-c3ccc(C)cc3)n2)CCc2ccccc21 (stereo not given)	-66*	1	0	0	-1
N=c1n(CCN2CCCCC2)c2ccccc2n1CC(O)c1ccc(Cl)c(Cl)c1 (stereo not given)	15	-3	65*	-1	2
CCN(CC)CCC(c1ccc(N(C)C)cc1)c1c(O)cc(OC)cc1OC (stereo not given)	-6	3	8	1	1
O=C(Nc1ccccc1Sc1ccccc1)c1ccc(F)cc1	1	-3	2	0	0
Clc1cccc(C2=NC(c3cccs3)=Nc3ccc(Br)cc3N2)c1	9	1	3	0	-4
N#C/C(=C/c1ccc(-c2ccc(S(N)(=O)=O)cc2)o1)c1nc2ccccc2s1	-4	-9	265*	93*	20
COc1cc2c(cc1OC)C(c1ccccc1O)NCC2 (stereo not given)	2	-4	2	0	-1
O=C(CCc1ccccc1)N1CCN(c2ccccc2F)CC1	-9	2	0	0	-2
O=c1oc2cc(O)ccc2cc1-c1nnc(Nc2ccccc2F)s1	-4	16	405*	187*	39*
O=S(=O)(Nc1nc2n(n1)C(c1ccccc1)C=C(c1ccc(Cl)cc1)N2)c1ccccc1 (stereo not given)	-14	0	32*	8	0
Cc1ccccc1CNC(=O)Nc1ccc2c(c1)N(C)C(=O)c1ccccc1S2	-38*	-3	1	0	1
CCc1ccc(NC(=O)CCc2c(C)nn(-c3ccc(N4CCCC4)nn3)c2C)cc1	-4	-5	-1	-1	0
Cc1cccc(CNC(=O)c2cnc3sc(N4CCCCCC4)nn3c2=O)c1	0	-4	1	-1	-5
CCSc1nnc(NC(=O)c2cc(=O)c3cc(C)ccc3o2)s1	-2	0	1	0	1
COc1ccc(OC)c(NC(=O)NNC(=O)COc2ccc([N+](=O)[O-])cc2)c1	-49*	-5	0	0	6
CN(c1ccc(F)cc1)S(=O)(=O)c1ccc(Cl)c(C(=O)NCC(c2ccco2)N2CCCCC2)c1 (stereo not given)	-2	-5	2	-1	-18
COC(=O)c1cc2sc(C)cc2n1CC(=O)Nc1ccc(C)c(C)c1	11	-3	2	0	5
CC(C)CNS(=O)(=O)c1ccc(CCC(=O)N2CCN(Cc3ccc4c(c3)OCO4)CC2)cc1	-33*	-2	16	2	-3
COC(=O)CN(C)C(=O)c1ccccc1OC1CCN(S(C)(=O)=O)CC1	0	4	1	-1	35*
Cc1ccc(C(=O)N2CCCC(N3CCN(c4ccccc4C)CC3)C2)c(=O)[nH]1 (stereo not given)	25	-1	0	0	7
Cc1nnc(SCc2cc(=O)n3cccc(C)c3n2)s1	-47*	2	0	0	6
O=C(O)c1cccc(-c2noc(-c3ccccc3F)n2)c1	20	-3	2	-2	1
COC(=O)c1ccc(CN2CCN(C3CCCCC3)C(CCO)C2)cc1 (stereo not given)	0	-1	-1	-1	20
SMILES	D1 antag	D1 potentiator	D1 agonist	TRHR ag	TRHR PAM
CCn1c(N2CCN(C(=S)NCCc3ccccc3)CC2)nc2ccccc21	-36*	-9	1	2	-10
COc1cccc(NC(=O)CN(C)CC(=O)Nc2ccc(C)c([N+](=O)[O-])c2)c1	-12	0	6	-1	-6
COc1ccc(NC(=O)CN(C)S(=O)(=O)c2ccc3c(c2)CCCN3C(C)=O)cc1	-42*!	-1	0	0	-1
Cc1ccc(S(=O)(=O)N(C)CCCC(=O)Nc2ccc(C)cc2C)cc1	-52*	-2	18	0	2
CC1(C)CC(=O)c2c(O)cc(OCC(=O)Nc3ccc(CCO)cc3)cc2O1	-8	-6	10	0	0
Cn1c(SCC(=O)Nc2ccc(Cl)cc2F)nnc1-c1ccco1	2	-18	3	-2	-4
